Rows were chosen to be rich in hits. Some 3.2% of all compounds tested hit in one or more screens of this group.
AHR activator: activates the human aryl hydrocarbon receptor; activation, % at 5 µM; AID 2796; hit rate 2.5% among 320,000; P35869; AHR-responsive luciferase reporter cells, luminescence; in the data active = activation above about 47%;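 also: 0% = vehicle wells and 100% = reference agonist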
NTR1 agonist: NTR1 (human) agonism. P30989. NTR1-U2OS beta-arrestin-GFP spot imaging, agonist mode. activation, % at 20 µM. hit rate 0.17% among 330,000;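 active = activation at or above 40% of the spot to cytoplasm intensity ratio, with at least 20 cells analyzed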;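 also: 0% = DMSO without peptide and 100% = 100 nM NTR1 peptide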
APOBEC3G inh: APOBEC3G (human) deaminase inhibition. hit rate 0.28% among 330,000. inhibition, % at 20 µM. recombinant A3G, ssDNA deamination FAM/TAMRA fluorescence. AID 493012. Q9HC16;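 active = inhibition of at least 40% at 20 µM, with no more than 30% in the related APOBEC3A deaminase screen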;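 also: plate controls were DMSO wells with A3G for no effect and wells lacking A3G enzyme for full effect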
Target sequence (Q9HC16 whole entry, looked up): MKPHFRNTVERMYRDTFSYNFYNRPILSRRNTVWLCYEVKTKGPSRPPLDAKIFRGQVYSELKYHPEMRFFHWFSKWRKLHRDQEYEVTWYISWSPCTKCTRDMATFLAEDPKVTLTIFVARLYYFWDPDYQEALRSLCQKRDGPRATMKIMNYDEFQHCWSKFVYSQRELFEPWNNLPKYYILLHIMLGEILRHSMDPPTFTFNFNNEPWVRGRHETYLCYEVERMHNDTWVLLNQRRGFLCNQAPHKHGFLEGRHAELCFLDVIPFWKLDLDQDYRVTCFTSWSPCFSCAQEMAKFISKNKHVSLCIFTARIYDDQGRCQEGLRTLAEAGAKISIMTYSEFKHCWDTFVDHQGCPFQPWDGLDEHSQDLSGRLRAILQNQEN
APOBEC3A inh: inhibitors of human APOBEC3A DNA deaminase; recombinant A3A, FAM/TAMRA ssDNA deamination fluorescence; P31941; hit rate 0.41% among 330,000; inhibition, % at 20 µM;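 active = at least 40% inhibition at 20 µM here, with at most 30% in a related deaminase screen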;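 also: plate controls were A3A with DMSO for no effect and wells lacking A3A enzyme for full effect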
Target sequence (P31941 whole entry, looked up): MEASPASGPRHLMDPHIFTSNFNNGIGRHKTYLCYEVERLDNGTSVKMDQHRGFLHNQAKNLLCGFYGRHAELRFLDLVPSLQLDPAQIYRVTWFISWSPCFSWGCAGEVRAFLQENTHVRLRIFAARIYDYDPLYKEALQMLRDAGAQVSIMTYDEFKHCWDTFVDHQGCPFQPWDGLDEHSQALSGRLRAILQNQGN
AHR act cf: human AHR activation, confirmation; human cells, AHR-responsive luciferase reporter, luminescence; hit rate 87% among 2,300; activation, % at 9 µM; shares compounds with AHR activator; in the data active = activation above about 49%;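 also: HepG2 hepatoma cells carrying a DRE-driven firefly luciferase reporter; 0% = vehicle wells and 100% = reference agonist wells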
PXR counter: counter-screen for AHR activators: human PXR activators; hit rate 88% among 2,300; shares compounds with AHR activator; cell-based PXR reporter, luciferase luminescence; activation, % at 11.6 µM; in the data active = activation above about 11%;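 also: human hepatoma DPX-2 cells expressing full-length human PXR; 0% = DMSO and 100% = reference agonist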
Numbers without * were called inactive; x = no result shown.

SMILES	AHR activator	NTR1 agonist	APOBEC3G inh	APOBEC3A inh	AHR act cf	PXR counter
Fc1ccccc1/C=N/n1cc(-c2ccccc2)[nH]c1=S	87*	7	-8	-5	112*	45*
S=c1[nH]nc(-c2ccc(Cl)cc2)n1-c1ccc(Cl)cc1	5	0	4	0	x	x
O=C1c2cccc3cccc(c23)C(=O)N1CCN1CCN(C(=S)Nc2ccccc2)CC1	98*	1	-7	1	101*	98*
COc1cc(C2SCC(=O)N2Cc2ccccc2)cc(OC)c1OC (configuration not stated)	6	0	-7	-1	x	x
Cc1cc(-c2ccccc2)nc2oc(C(=O)NN)c(N)c12	44	-1	-1	1	x	x
Cc1c(N(C)C)nc2ccccc2c1N	22	-1	-9	-3	x	x
O=c1c2ccccc2[nH]c(=S)n1CCC1=CCCCC1	113*	3	-3	-4	125*	24*
CCN(CC)c1ccc(Nc2nc(N3CCOCC3)c3ccccc3n2)cc1	18	8	6	-2	x	x
O=C(CNc1ccccc1)Nc1cccc2ccccc12	5	0	-3	0	x	x
Cc1ccccc1/C=N/NC(=O)c1cccnc1	40	0	-7	-6	x	x
CCOc1ccccc1N1CCN(CC(=O)N(CC(C)C)c2c(N)n(CC(C)C)c(=O)[nH]c2=O)CC1	0	1	-6	1	x	x
Cc1cccc(Nc2nc(-c3ccc(F)cc3)cs2)n1	79*	26	-2	-2	111*	10*
Cc1ccc2ccccc2[n+]1CCCS(=O)(=O)[O-]	2	-1	0	7	x	x
CCOc1ccc(C(=O)CSCC(=O)O)cc1	0	0	-1	1	x	x
C[C@@H](NC(=O)c1[nH]cnc1C(=O)Nc1ccccc1)c1ccccc1	17	27	-9	-2	x	x
Cc1cc(C)nc(Nc2n[nH]c(-c3ccccc3C)n2)n1	87*	1	-9	0	131*	45*
Oc1[nH]c2ccccc2c1N=Nc1ccc(F)cc1	94*	6	-5	-1	91*	7
Cc1c(C(=O)/C=C/c2cccs2)oc2ccc(F)cc12	81*	5	-4	2	103*	76*
COc1ccc(CCNC(=O)COC(=O)CCC(=O)c2ccc(F)cc2)cc1OC	1	-1	-7	-1	x	x
O=C(Nc1ccc2c(c1)OCO2)C(=O)c1c[nH]c2ccccc12	84*	0	-2	-2	70*	38*
COc1cc(/C=N/Nc2cc(C)nc(N)n2)ccc1O	4	-1	-4	2	x	x
Cc1ccsc1-c1nc(CN2CCCC2c2ccc(F)cc2)c(C)o1 (configuration not stated)	5	2	-4	3	x	x
Cn1c(=O)c(-c2ccccc2)nn2c3ccccc3nc12	110*	3	-3	-4	131*	19*
Cc1c(-c2ccn[nH]2)cc(NC(=O)c2ccc(Cl)cc2)c(=O)n1N	86*	-1	-1	3	105*	x
CS(=O)(=O)N(CC(=O)Nc1cccc([N+](=O)[O-])c1)c1ccccc1	90*	-1	-7	-5	48*	83*
SMILES	AHR activator	NTR1 agonist	APOBEC3G inh	APOBEC3A inh	AHR act cf	PXR counter
CCOC(=O)N1CCC(NC(=O)c2cccn3c(=O)c4cc(Br)ccc4nc23)CC1	90*	9	-3	4	111*	18*
CC(=O)N1CC(C(=O)Nc2ccc3c(c2)OCO3)Oc2ccccc21 (configuration not stated)	102*	0	-2	-1	121*	34*
Nc1c(Cl)c(Cl)nc(C(=O)N/N=C/c2cccnc2)c1Cl	86*	1	-2	5	78*	40*
CN(C)CCCNc1nc(-c2ccc(Cl)cc2)nc2ccccc12	114*	1	-3	4	77*	26*
Cc1csc2nc(SCC(=O)N3CCN(c4ccccc4)CC3)[nH]c(=O)c12	6	1	-8	2	x	x
S=c1[nH]nc(-c2cc3c(s2)-c2ccccc2CC3)o1	93*	1	-2	-6	116*	23*
CCN1C(=O)N/C(=C/c2cc(C)n(Cc3ccccc3)c2C)C1=O	136*	1	-7	-4	103*	230*
O/N=C/c1cc(Cl)ccc1OCc1ccccc1Cl	106*	-6	-4	1	103*	15*
COc1ccc(OC)c(NC(=O)CN(c2ccc(C)cc2)S(=O)(=O)c2c(C)noc2C)c1	24	0	-2	0	x	x
O=S(=O)(Nc1ccc(-c2nc3cccnc3s2)cc1)c1cccs1	95*	4	-6	-2	98*	29*
c1ccc(-c2nc(NCc3ccco3)c3oc4ccccc4c3n2)cc1	88*	17	-4	-2	105*	35*
COc1ccccc1NC(=O)Nc1cccnc1	122*	1	-13	3	93*	x
CSc1nsc(SCC(=O)Nc2nc3ccccc3s2)n1	80*	-1	-5	-6	53*	13*
CC(=O)c1cccc(NC(=O)C(=O)c2cn(CC(=O)N3CCCCC3)c3ccccc23)c1	1	6	-3	-1	x	x
Brc1ccc(-c2noc(CCc3ccccc3)n2)o1	7	2	-5	-1	x	x
O=C(NCc1ccco1)c1nnc(Cc2ccc(F)cc2)o1	-3	-4	-7	-2	x	x
Brc1ccc(-c2noc(-c3ccccn3)n2)o1	101*	-1	-6	-1	71*	25*
CC(=O)C[C@H](O)CC(=O)[C@H]1OC(=O)CCCCCCCc2ccccc21	-1	2	2	3	x	x
COc1cccc(C#Cc2c(C=O)n(C)c3ccccc23)c1	110*	20	-10	-4	130*	43*
O=C(COC(=O)COc1ccc(Cl)cc1)NC1CCCC1	-1	0	-3	2	x	x
CCN(CC(=O)NCc1cccs1)C(=O)c1cccc(Cl)c1	-1	5	-2	3	x	x
CCOC(=O)N/N=C/c1cn(CCCOc2ccccc2)c2ccccc12	105*	4	-6	-3	85*	34*
O=C(N/N=C/c1cn(Cc2ccccc2)c2ccccc12)c1cccnc1	86*	3	-6	-2	-9	-3
COc1cccc(/C=N/Nc2nc3ccccc3n3cnnc23)c1O	-5	4	-10	8	x	x
COc1ccc(NC(=O)CN(C)C(=O)c2oc3c(ccc4ccccc43)c2C)cc1	27	2	-4	0	x	x
CCOC(=O)CC(NS(=O)(=O)c1ccc(OC)c(C)c1)c1cccc([N+](=O)[O-])c1 (configuration not stated)	-1	-1	-7	-5	x	x
CSc1ccccc1OCc1cc(C(=O)NCc2cccc(C)n2)no1	46	0	-4	-2	x	x
O=C(Nc1ccccc1)Nc1ccccn1	14	0	-4	0	x	x
Cc1nc(NC(=O)C2CC2)sc1C(=O)Nc1ccc(Br)cc1	103*	2	-6	-4	104*	33*

From PubChem
